# Screening results: PubChem BioAssay, Buhrlage Lab, Dana-Farber Cancer Institute and Novartis Institutes for BioMedical Research (Cambridge, Mass)
# USP10 block = human USP10 deubiquitinase inhibition; actives 1.1% (n = 47,000); inhibition, % at 20 µM; AID 1645856; purified USP10, Ub-rhodamine fluorescence, 60 min
# UCHL1 block = human UCHL1 deubiquitinase inhibition. P09936. purified UCHL1, Ub-rhodamine cleavage fluorescence. inhibition, % at 20 µM. actives 0.2% (n = 47,000). AID 1645859
# USP8 inh = inhibitors of human USP8 deubiquitinase | actives 4.2% (n = 47,000) | P40818 | purified USP8, Ub-rhodamine cleavage fluorescence, 30 min | AID 1645853 | inhibition, % at 20 µM
# USP7 inh = human USP7 deubiquitinase inhibition; Q93009; purified USP7, Ub-rhodamine cleavage fluorescence; inhibition, % at 20 µM; actives 0.3% (n = 47,000)
# Target sequence (Q93009 whole entry, looked up): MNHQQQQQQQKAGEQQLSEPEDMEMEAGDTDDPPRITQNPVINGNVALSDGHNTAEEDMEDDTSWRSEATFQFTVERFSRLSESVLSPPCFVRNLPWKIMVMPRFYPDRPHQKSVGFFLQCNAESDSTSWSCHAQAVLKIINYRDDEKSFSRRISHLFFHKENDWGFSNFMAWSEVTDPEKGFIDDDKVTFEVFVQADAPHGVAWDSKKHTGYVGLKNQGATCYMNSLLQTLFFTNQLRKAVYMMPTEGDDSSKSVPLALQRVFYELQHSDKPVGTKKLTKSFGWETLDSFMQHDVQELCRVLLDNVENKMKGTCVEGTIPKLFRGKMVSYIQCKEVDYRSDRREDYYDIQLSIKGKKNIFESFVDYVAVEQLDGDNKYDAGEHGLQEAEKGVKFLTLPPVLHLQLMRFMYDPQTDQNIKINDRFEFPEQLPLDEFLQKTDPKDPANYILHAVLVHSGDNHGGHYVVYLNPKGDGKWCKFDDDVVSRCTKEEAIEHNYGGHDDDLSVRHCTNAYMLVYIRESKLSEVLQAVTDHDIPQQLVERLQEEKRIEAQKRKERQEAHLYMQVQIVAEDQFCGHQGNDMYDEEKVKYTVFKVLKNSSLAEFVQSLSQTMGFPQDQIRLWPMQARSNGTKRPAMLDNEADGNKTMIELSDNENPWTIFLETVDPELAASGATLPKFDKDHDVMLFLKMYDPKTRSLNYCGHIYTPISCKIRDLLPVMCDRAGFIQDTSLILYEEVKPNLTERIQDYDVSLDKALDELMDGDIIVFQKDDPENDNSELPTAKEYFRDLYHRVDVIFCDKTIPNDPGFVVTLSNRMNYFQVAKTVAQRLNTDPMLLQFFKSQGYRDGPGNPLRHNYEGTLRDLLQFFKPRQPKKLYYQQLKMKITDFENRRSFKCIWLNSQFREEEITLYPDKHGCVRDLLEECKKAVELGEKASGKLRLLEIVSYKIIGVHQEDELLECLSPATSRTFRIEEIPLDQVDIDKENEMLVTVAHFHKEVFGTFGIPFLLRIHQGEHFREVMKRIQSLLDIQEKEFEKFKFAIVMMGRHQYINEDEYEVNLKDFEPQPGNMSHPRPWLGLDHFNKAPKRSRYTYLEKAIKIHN
# Starred values were filed as active, the others as inactive; nt = no result shown. The list is not random: actives were taken first. Their share in the collection is about 4.6%. No stated cut-off is given here; in the data, active means inhibition above about 30%; inactive means the rest.
SMILES,USP10 block,UCHL1 block,USP8 inh,USP7 inh
COc1ccccc1NC(=O)CN1C(=O)c2cccnc2Sc2ccccc21,-4,0,0,4
CCOC(=O)C1CCN(Cc2cc(=O)oc3cc(O)c(O)cc23)CC1,34*,76*,91*,52*
COc1cccc(-c2cn3c(-c4ccccc4)c(-c4ccccc4)nc3n2-c2ccccc2)c1,0,0,77*,2
Oc1cc(OCCN2CCOCC2)ccc1-c1[nH]ncc1-c1ccc(Cl)cc1,2,4,84*,0
Cc1ccccc1NC(=O)c1nc(-c2cn(Cc3ccc(F)cc3)nn2)no1,35*,9,95*,0
O=C(CCc1ccc(S(=O)(=O)N2CCOCC2)cc1)NC(c1ccccc1)c1ccccc1,0,0,-36,1
Cc1cc(C)cc(C(=O)Nc2ccc(C)cc2O)c1,-7,-5,-7,-1
O=C(O)c1cn(Cc2ccc(F)cc2)c(=O)c2ccccc12,0,-5,14,-7
O=C(NC1CCCCC1)c1cnc2sc3c(n2c1=O)CCC3,1,-1,0,1
Cc1cc(=O)oc2cc(NC(=O)c3ccc(-n4cnnn4)cc3)ccc12,-2,0,36*,4
Cc1cc(N2CCOCC2)nc2ccc(NC(=O)CCC(=O)Nc3ccc(F)cc3)cc12,11,6,10,9
COc1ccc(CN(CC(=O)NCC2CCCO2)C(=O)CCC(=O)Nc2ccccn2)cc1 (configuration not stated),-2,-1,6,0
N#Cc1c(N)nc2c(c1-c1ccccc1)CCc1ccccc1-2,8,4,9,-16
CC1=C(C(=O)c2ccc(Cl)cc2)C(c2ccc(C)cc2)NC(=O)N1 (configuration not stated),6,0,0,-26
Cc1c(F)cccc1NC(=O)C1CCCN(c2nnc3ccccn23)C1 (configuration not stated),0,4,17,-5
COc1ccc(CN[C@H]2[C@H](O)[C@H](O)C[C@@H]2c2cncnc2)cn1,-2,7,35*,-17
CC(C)(C)c1ccc(C(=O)Nc2ccc(O)cc2C(=O)O)cc1,5,2,14,5
CN(C)S(=O)(=O)N1CCC(Cc2nccnc2-c2ccn[nH]2)CC1,0,-2,-32,3
COc1ccc(CNC(=O)CN2C(=O)C3CCCC3=Nc3ccccc32)cc1 (configuration not stated),20,6,83*,7
O=C(Cn1c(Cc2ccccc2)nc2ccccc21)N1CCc2ccccc21,-3,0,49*,0
CNc1nccnc1C1CN(C(=O)c2snnc2C(C)C)CCO1 (configuration not stated),1,-1,13,4
O=C(Nc1ccc2c(c1)OCO2)c1cnc(N2CCOCC2)nc1,0,2,81*,0
COCCCN1CCS(=O)(=O)c2c(Cl)c(F)nc(Oc3ccccc3)c21,0,1,35*,-142
Cc1cn2nnc(C(=O)Nc3ccc(OC(F)(F)F)cc3)c2c(=O)[nH]1,24,2,54*,10
CC(C)n1c(CNC(=O)c2ccccc2F)nnc1SCC(=O)N1CCOCC1,0,0,23,6
SMILES,USP10 block,UCHL1 block,USP8 inh,USP7 inh
Cc1ccccc1NC(=O)Cc1nc(-c2cccc3ccccc23)cs1,0,-2,73*,-3
O=C(Nc1ccccc1F)c1sccc1Oc1ccc([N+](=O)[O-])cc1F,9,4,87*,-3
O=C(/C=C/c1ccc2c(c1)OCO2)N1CCCc2ccccc21,3,2,-5,4
O=C(COc1ccc2c(c1)OCO2)Nc1ccc2c(c1)CCC2,7,5,31*,-5
N#Cc1c(-c2ccccc2Cl)c2c([nH]c1=O)-c1ccccc1CC2,15,6,47*,4
Cc1ccc(CC(=O)Nc2nnc(C3CC(=O)N(c4cc(C)cc(C)c4)C3)s2)cc1 (configuration not stated),4,-2,-4,0
Cc1nn(-c2nc3ccccc3[nH]2)c2c1C(c1cccs1)CC(=O)N2 (configuration not stated),19,5,38*,7
CCc1noc(-c2ccn3c(CC(=O)Nc4ccccc4C)nnc3c2)n1,18,1,76*,9
O=C(Nc1nc2c(s1)CCC2C(=O)Nc1ccc2c(c1)OCO2)c1ccccc1 (configuration not stated),9,2,38*,0
